Values joined by “and” are separate entries in the source; they are usually repeats but may differ in a detail not shown here. Identical values can stand only once. Hit rate of the full screen: of about 5,500 compounds, about 2,000 (36%) were called active. Inconclusive results (about 18%) are left out. Rule as the data show it: active = normalized growth mostly below about 0.91 (no sharp cut-off); inconclusive = no clear call, values can overlap the other calls; inactive = mostly above about 0.92. The list shows a part of the results.
Experiment: chemical genetic growth profiling, strain panel (AID 1159580);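 also: tested at 20 µM; growth read once vehicle control cultures reached saturation at 30 °C; 1 = growth at the plate median or of vehicle wells; lower values mean less growth of the strain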
Settings: S. cerevisiae deletion strains, growth OD

Measured: normalized growth

Nc1ccc(C(=O)O)c(O)c1
inactive: locus YAL021C, strain ccr4, hits give low values 0.972 | locus YAL026C, strain drs2, hits give low values 1 | locus YAL030W, strain snc1, hits give low values 1 | locus YBL061C, strain skt5, hits give low values 0.989 | locus YBR009C, strain hhf1, hits give low values 1.02 | locus YBR021W, strain FUR4, hits give low values 1.01 | locus YBR023C, strain chs3, hits give low values 0.984 | locus YBR171W, strain sec66, hits give low values 0.98 | locus YBR229C, strain ROT2, hits give low values 1 | locus YBR231C, strain swc5, hits give low values 1 | locus YBR279W, strain paf1, hits give low values 0.996 | locus YCL011C, strain gbp2, hits give low values 0.991 | locus YCL016C, strain dcc1, hits give low values 0.965 | locus YCL029C, strain bik1, hits give low values 0.997 | locus YCL061C, strain MRC1, hits give low values 0.979 | locus YCL069W, strain vba3, hits give low values 0.99 | locus YCR088W, strain abp1, hits give low values 0.997 | locus YDL005C, strain med2, hits give low values 0.989 | locus YDL035C, strain GPR1, hits give low values 1.02 | locus YDL040C, strain nat1, hits give low values 0.99 | locus YDL074C, strain BRE1, hits give low values 1.01 | locus YDL101C, strain DUN1, hits give low values 1.01 | locus YDL134C, strain PPH21, hits give low values 1 | locus YDL185W, strain tfp1, hits give low values 1 | locus YDL192W, strain arf1, hits give low values 0.994 | locus YDR001C, strain nth1, hits give low values 0.989 | locus YDR069C, strain doa4, hits give low values 1 | locus YDR101C, strain arx1, hits give low values 1.01 | locus YDR137W, strain rgp1, hits give low values 0.959 | locus YDR150W, strain NUM1, hits give low values 1.01 | locus YDR159W, strain sac3, hits give low values 1.02 | locus YDR162C, strain NBP2, hits give low values 1.01 | locus YDR195W, strain ref2 0.996 | locus YDR297W, strain sur2, hits give low values 1.01 | locus YDR318W, strain mcm21, hits give low values 1.01 | locus YDR334W, strain swr1, hits give low values 0.98 | locus YDR335W, strain msn5, hits give low values 0.993 | locus YDR388W, hits give low values 1 | locus YDR392W, strain spt3, hits give low values 0.931 | locus YDR502C, strain sam2, hits give low values 0.998 | locus YEL003W, strain gim4, hits give low values 1.02 | locus YEL037C, strain rad23, hits give low values 1 | locus YEL061C, strain CIN8 (second series), hits give low values 0.994 | locus YEL061C, strain CIN8, hits give low values 1.01 | locus YER015W, strain faa2, hits give low values 0.999 | locus YER016W, strain bim1, hits give low values 1 | locus YER110C, hits give low values 1 | locus YER111C, strain swi4, hits give low values 0.984 | locus YER155C, strain BEM2 (second series), hits give low values 1 | locus YER155C, strain BEM2, hits give low values 1 | locus YER167W, strain BCK2, hits give low values 1.01 | locus YFR010W, strain ubp6, hits give low values 1 | locus YGL078C, strain dbp3, hits give low values 0.995 | locus YGL086W, strain mad1, hits give low values 0.997 | locus YGL167C, strain pmr1, hits give low values 0.992 | locus YGL173C, strain kem1, hits give low values 0.99 | locus YGL227W, strain vid30, hits give low values 0.991 | locus YGL240W, strain doc1, hits give low values 0.997 | locus YGL248W, strain PDE1, hits give low values 0.999 | locus YGL253W, strain hxk2, hits give low values 0.978 | locus YGR135W, strain pre9, hits give low values 0.993 | locus YGR252W, strain gcn5, hits give low values 0.959 | locus YHR013C, strain ard1, hits give low values 0.961 | locus YHR027C, strain rpn1, hits give low values 0.997 | locus YHR030C, strain SLT2, hits give low values 0.974 and 1.01 and 1.07 | locus YHR079C, strain IRE1 (second series), hits give low values 1 | locus YHR079C, strain IRE1, hits give low values 1.02 and 1.04 | locus YHR094C, strain hxt1, hits give low values 0.997 | locus YHR129C, strain ARP1, hits give low values 1.01 | locus YHR142W, strain chs7, hits give low values 0.964 | locus YHR200W, strain rpn10, hits give low values 0.999 | locus YIL066C, strain RNR3, hits give low values 1.03 | locus YIL073C, strain SPO22, hits give low values 1.04 | locus YIL125W, strain kgd1, hits give low values 1 | locus YIR030C, strain dcg1, hits give low values 1 | locus YJL092W, strain hpr5, hits give low values 0.984 | locus YJL095W, strain BCK1 (second series), hits give low values 0.997 | locus YJL095W, strain BCK1, hits give low values 0.994 and 1.01 and 1.04 | locus YJL115W, strain asf1, hits give low values 0.99 | locus YJL129C, strain trk1, hits give low values 0.968 | locus YJL134W, strain LCB3, hits give low values 1.01 | locus YJL154C, strain vps35, hits give low values 0.99 | locus YJL164C, strain tpk1, hits give low values 1.01 | locus YJL166W, strain qcr8, hits give low values 0.962 | locus YJL168C, strain set2, hits give low values 1 | locus YJL187C, strain SWE1 (second series), hits give low values 1.01 | locus YJL187C, strain SWE1, hits give low values 0.999 | locus YJR043C, strain POL32, hits give low values 1.01 | locus YJR066W, strain TOR1, hits give low values 0.963 and 0.985
